Results filed as inconclusive are left out. Active and inactive are the calls of the source. Calls come from the whole dose curve; as a rule, active = well fitted curve in the direction sought with a large enough effect in the repeat runs; inconclusive = weak or mixed curves; inactive = no such curve, though single readings can be large; an effect the other way counts as inactive or inconclusive.
Experiments:
[1] = qHTS RealTime-Glo MT Cell Viability Assay in HepG2 cells - 24 hour (AID 1224867); note: nearly all actives have a fitted effect of over 50% in size
Outline: (§1)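 Viability was tracked continuously by NanoLuc luminescence from prosubstrate reduced by living HepG2 cells, at successive time points over 40 h of compound exposure. Cells with reagent were preincubated 5 h at 37 °C before compound addition.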

[2] = A CellTox Green Cytotoxicity Assay to monitor cytotoxicity in HEK293 cells - 0 hour (AID 1224869); note: nearly all actives have a fitted effect of over 50% in size
Outline: (§2)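 HEK293 cells, 600/well, were preincubated 5 hours and then exposed to compounds at 37 C for up to 40 hours. A cell-impermeant cyanine dye staining dead-cell DNA was read by fluorescence at 0, 8, 16, 24, 32 and 40 h time points.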

[3] = qHTS RealTime-Glo MT Cell Viability Assay in HepG2 cells - 40 hour (AID 1224870); note: nearly all actives have a fitted effect of over 50% in size
Outline: (§3)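 Real-time viability: cells seeded at 600 per well together with NanoLuc and cell-permeant prosubstrate, compounds added after 5 h incubation. Luminescence tracked at 0, 8, 16, 24, 32 and 40 h of exposure.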

[4] = A CellTox Green Cytotoxicity Assay to monitor cytotoxicity in HEK293 cells - 40 hour (AID 1224871); note: nearly all actives have a fitted effect of over 45% in size; note: potency is the fitted concentration of half-maximal effect
Outline: as §2

[5] = qHTS RealTime-Glo MT Cell Viability Assay in HepG2 cells - 8 hour (AID 1224873); note: nearly all actives have a fitted effect of over 55% in size
Outline: as §3

[6] = qHTS RealTime-Glo MT Cell Viability Assay in HEK293 cells - 40 hour (AID 1224874); conditions: RealTime-Glo luminescence, active compounds read low; note: nearly all actives have a fitted effect of over 50% in size
Outline: (§4)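 600 cells/well were plated with the nonlytic NanoLuc/prosubstrate reagent, pre-incubated 5 h, then given 23 nL of compound in DMSO. Incubation at 37 C for 40 h, with luminescence from viable-cell-reduced substrate read repeatedly from 0 h.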

[7] = A CellTox Green Cytotoxicity Assay to monitor cytotoxicity in HEK293 cells - 24 hour (AID 1224875); note: nearly all actives have a fitted effect of over 45% in size; note: potency is the fitted concentration of half-maximal effect; for activity change: series mostly up to about 77 µM
Outline: as §2

[8] = A CellTox Green Cytotoxicity Assay to monitor cytotoxicity in HepG2 cells - 16 hour (AID 1224876); note: nearly all actives have a fitted effect of over 45% in size; note: potency is the fitted concentration of half-maximal effect
Outline: (§5)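 HepG2 cells, 600/well, preincubated 5 h with CellTox Green dye, then exposed to Tox21 compounds in DMSO at 37 C for up to 40 h. Dead-cell DNA fluorescence read at the indicated time point.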

[9] = qHTS RealTime-Glo MT Cell Viability Assay in HepG2 cells - 32 hour (AID 1224877); note: nearly all actives have a fitted effect of over 55% in size
Outline: as §1

[10] = A CellTox Green Cytotoxicity Assay to monitor cytotoxicity in HepG2 cells - 24 hour (AID 1224878); note: nearly all actives have a fitted effect of over 45% in size; note: potency is the fitted concentration of half-maximal effect
Outline: as §5

[11] = A CellTox Green Cytotoxicity Assay to monitor cytotoxicity in HepG2 cells - 40 hour (AID 1224879); note: nearly all actives have a fitted effect of over 40% in size; note: potency is the fitted concentration of half-maximal effect
Outline: as §5

[12] = qHTS RealTime-Glo MT Cell Viability Assay in HEK293 cells - 0 hour (AID 1224880)
Outline: as §4

[13] = A CellTox Green Cytotoxicity Assay to monitor cytotoxicity in HEK293 cells - 32 hour (AID 1224881); note: nearly all actives have a fitted effect of over 40% in size; note: potency is the fitted concentration of half-maximal effect
Outline: as §2

[14] = A CellTox Green Cytotoxicity Assay to monitor cytotoxicity in HepG2 cells - 0 hour (AID 1224882); note: nearly all actives have a fitted effect of over 35% in size
Outline: as §5

[15] = A CellTox Green Cytotoxicity Assay to monitor cytotoxicity in HepG2 cells - 32 hour (AID 1224883); note: nearly all actives have a fitted effect of over 50% in size; note: potency is the fitted concentration of half-maximal effect
Outline: as §5

[16] = A CellTox Green Cytotoxicity Assay to monitor cytotoxicity in HEK293 cells - 8 hour (AID 1224884); note: nearly all actives have a fitted effect of over 35% in size
Outline: as §2

[17] = qHTS RealTime-Glo MT Cell Viability Assay in HepG2 cells - 16 hour (AID 1224885); note: nearly all actives have a fitted effect of over 50% in size
Outline: as §1

[18] = qHTS RealTime-Glo MT Cell Viability Assay in HEK293 cells - 24 hour (AID 1224886)
Outline: (§6)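 Viability tracked continuously by luminescence as live cells reduce a prosubstrate for NanoLuc; HEK293 cells preincubated 5 h, compound-treated at 37 C, and read at 0, 8, 16, 24, 32 and 40 h.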

[19] = qHTS RealTime-Glo MT Cell Viability Assay in HEK293 cells - 16 hour (AID 1224872)
Outline: as §6

[20] = qHTS RealTime-Glo MT Cell Viability Assay in HEK293 cells - 32 hour (AID 1224868)
Outline: as §6
% is set by controls: 0 for no effect and ±100 for the full control effect.

CCCc1ccc(O)c(OC)c1
inactive: outcome [1] | outcome [2] | outcome [3] | Potency [4] | outcome [5] | max response [6] 6.36% | Potency [7] | Potency [8] | outcome [9] | Potency [10] | Potency [11] | Potency [12] | Potency [13] | Potency [14] | Potency [15] | Potency [16] | outcome [17] | outcome [18]

CNCCc1ccccn1
inactive: outcome [1] | outcome [3] | Potency [4] | outcome [19] | outcome [5] | max response [6] -0.337% | Potency [7] | outcome [9] | Potency [10] | Potency [11] | Potency [12] | Potency [14] | Potency [15] | Potency [16] | outcome [17] | outcome [18]

O=C1Nc2ccccc2C1=O
inactive: outcome [1] | outcome [2] | outcome [3] | Potency [4] | Potency [7] | Potency [8] | outcome [9] | Potency [10] | Potency [12] | Potency [13] | Potency [14] | Potency [15] | Potency [16] | outcome [17]

N#CC1(N)CCCCC1
inactive: outcome [1] | outcome [2] | outcome [3] | Potency [4] | outcome [19] | outcome [5] | max response [6] 6.54% | Potency [7] | outcome [9] | Potency [10] | Potency [11] | Potency [12] | Potency [13] | Potency [14] | Potency [15] | outcome [17] | outcome [18]

N=C(N)N1CCc2ccccc2C1
inactive: activity change, negative = cytotoxicity [1] -0.623% [at 6.97 µM] | cytotoxicity [2] -7.02% [at 6.97 µM] | cytotoxicity increase [4] -5.28% [at 6.97 µM] | viability change, negative = cytotoxic [5] 0.945% [at 6.97 µM] | max response [6] 0.0826% | activity change [7] -12.7% [at 6.97 µM, active compounds read high] | activity change, negative = cytotoxic [9] 0.278% [at 6.97 µM] | activity change, negative = cytotoxicity [12] -0.804% [at 6.97 µM] | cytotoxicity increase [13] -11.6% [at 6.97 µM] | cytotoxicity increase [15] -12.5% [at 6.97 µM] | cytotoxicity increase [16] -15.6% [at 6.97 µM] | activity change, negative = cytotoxic [17] 0.556% [at 6.97 µM] | activity change, negative = cytotoxicity [18] 2.27% [at 6.97 µM]

CC(=O)SCC(CC(=O)c1ccc(C)cc1)C(=O)O (stereo unspecified)
inactive: outcome [1] | outcome [3] | Potency [4] | outcome [19] | outcome [5] | max response [6] -0.0795% | Potency [7] | Potency [8] | outcome [9] | Potency [10] | Potency [12] | Potency [14] | Potency [15] | Potency [16] | outcome [17] | outcome [18]

CC(=O)c1ccc2ccc3ccccc3c2c1
inactive: outcome [1] | outcome [2] | outcome [3] | Potency [4] | outcome [5] | Potency [7] | Potency [8] | outcome [9] | Potency [10] | Potency [11] | Potency [12] | Potency [13] | Potency [14] | Potency [15] | Potency [16] | outcome [17]

CC(=O)c1c(C)cc(C(C)(C)C)cc1C
active: Potency [4] 24.5 µM | Potency [7] 21.9 µM | Potency [8] 38.9 µM | Potency [10] 34.7 µM | Potency [13] 24.5 µM | Potency [15] 38.9 µM
inactive: outcome [1] | outcome [2] | outcome [3] | outcome [5] | outcome [9] | Potency [12] | Potency [14] | Potency [16] | outcome [17]

Nc1ccc(C(=O)NCC(=O)O)cc1
inactive: outcome [1] | outcome [2] | Potency [4] | outcome [5] | max response [6] -0.411% | Potency [8] | outcome [9] | Potency [10] | Potency [11] | Potency [12] | Potency [14] | Potency [15] | Potency [16] | outcome [17] | outcome [18]

COC(=O)c1c(C)cc(O)c(C)c1O
inactive: outcome [1] | outcome [2] | outcome [3] | Potency [4] | outcome [5] | Potency [7] | Potency [8] | outcome [9] | Potency [10] | Potency [11] | Potency [12] | Potency [13] | Potency [14] | Potency [15] | Potency [16] | outcome [17]

CCCCN1C(=O)c2ccccc2C1=O
inactive: outcome [1] | outcome [2] | Potency [4] | outcome [19] | outcome [5] | max response [6] -3.23% | Potency [7] | outcome [9] | Potency [12] | Potency [13] | Potency [14] | Potency [16] | outcome [17] | outcome [18]

Cc1cc(O)c(Cl)cc1C
inactive: outcome [1] | outcome [2] | Potency [4] | outcome [19] | outcome [5] | max response [6] -1.07% | Potency [7] | outcome [9] | Potency [12] | Potency [13] | Potency [14] | Potency [16] | outcome [17] | outcome [18]
active: Potency [10] 49 µM | Potency [11] 49 µM | Potency [15] 49 µM

COc1cc(C(=O)NC2CCCNC2)cc(OC)c1OC (stereo unspecified)
inactive: outcome [20] | outcome [2] | Potency [4] | outcome [19] | max response [6] 1.36% | Potency [7] | Potency [8] | Potency [10] | Potency [11] | Potency [12] | Potency [14] | Potency [15] | Potency [16] | outcome [18]

Cc1cc2c(cc1CC(=O)c1sccc1S(=O)(=O)Nc1onc(C)c1Cl)OCO2
inactive: outcome [1] | outcome [2] | outcome [3] | Potency [4] | outcome [5] | max response [6] 6.15% | Potency [8] | outcome [9] | Potency [10] | Potency [13] | Potency [14] | Potency [15] | Potency [16] | outcome [17] | outcome [18]
